Hit rate of the full screen: of about 220,000 compounds, about 1,600 (0.73%) were called active. This excerpt belongs to a sample that is enriched for actives. Unmarked numbers belong to inactive results.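 The calls were made as follows: active = inhibition above about 70% (limit read from the data); inactive = the rest.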
molecular target: 14-3-3 protein zeta/delta (Bos taurus) (UniProt P63103); assay: inhibitors of 14-3-3 zeta/Bad binding, primary screen, biochemical, TR-FRET, bovine 14-3-3 zeta (AID 781); settings: TR-FRET 14-3-3zeta/Dy647-pBad peptide displacement, 1 h; at 21.7 µM; hits give high values;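 also: 0% = full 14-3-3 plus peptide FRET controls and 100% = background without 14-3-3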
Sequence (P63103 whole entry, looked up): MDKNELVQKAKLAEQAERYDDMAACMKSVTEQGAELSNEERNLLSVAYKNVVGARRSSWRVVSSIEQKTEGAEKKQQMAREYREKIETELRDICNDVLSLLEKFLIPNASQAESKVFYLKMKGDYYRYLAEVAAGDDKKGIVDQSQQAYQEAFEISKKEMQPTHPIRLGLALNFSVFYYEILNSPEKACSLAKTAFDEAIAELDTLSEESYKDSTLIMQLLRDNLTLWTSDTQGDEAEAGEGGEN

Row | Structure (SMILES) | inhibition
1 | COc1ccccc1NC(=O)CSc1nc2sc(C)c(C)c2c(=O)n1Cc1ccco1 | -6.57%
2 | COCc1cc(C)nc2sc3c(=O)n(-c4cccc5ccccc45)nnc3c12 | 5.95%
3 | CN(C)CCNC(=O)Cc1ccc([N+](=O)[O-])cc1 | -6.79%
4 | Oc1c(Cl)cc(Cl)c(Cl)c1Cc1c(O)c(Cl)cc(Cl)c1Cl | 82.8% (active)
5 | CSc1n[nH]c(=S)n1N | -10%
6 | Cc1ccc(-c2csc(-c3cc(C)on3)n2)cc1 | 0.81%
7 | Cc1cc(OCCCCOc2ccc(C#N)cc2)ccc1[N+](=O)[O-] | -4.45%
8 | Cc1ccc(Nc2ccc(C(N)=O)cc2[N+](=O)[O-])cc1 | 0.31%
9 | CC(=O)Nc1ccc(OCC(=O)NCc2ccc(C)cc2)cc1 | -8.65%
10 | O=[N+]([O-])c1cc(Cl)cc(/C=N/NC(=S)Nc2cc(S(=O)(=O)N3CCOCC3)ccc2Cl)c1O | 50.2%
11 | CCOC(=O)C1CCN(C(=O)/C=C/c2cc(OC)c(OC)c(OC)c2)CC1 | -11.5%
12 | O=[N+]([O-])c1ccc(N=Cc2c(O)ccc3ccccc23)cc1 | 2.73%
13 | CCC(=O)Nc1ccc(S(=O)(=O)NCC2CCCO2)cc1 (centres undefined) | -9.79%
14 | O=C(NCc1cccnc1)c1cnc2ccccc2n1 | 13.6%
15 | O=C(Nc1ccccc1)N1CCN(C(=O)Nc2ccccc2)CC1 | -1.69%
16 | c1ccc(COc2ccccc2CNCc2cccnc2)cc1 | 77.2% (active)
17 | COc1ccc(OCc2ccc(-c3nc4ccccc4c(=O)n3N)o2)cc1 | -11.1%
18 | COc1cc(CN2CC(C)CC(C)C2)cc([N+](=O)[O-])c1O (centres undefined) | -15.1%
19 | COc1ccccc1CNC(=O)C1CCN(S(C)(=O)=O)CC1 | 74% (active)
20 | Nc1nc(-c2sc3nc4c(cc3c2N)CCCC4)nc(N2CCOCC2)n1 | -13.9%
21 | Fc1ccccc1/C=N/n1c(-c2cccnc2)n[nH]c1=S | 0.38%
22 | COc1ccc(-n2c(SCC(=O)Nc3sc4c(c3C#N)CCCC4)nnc2-c2ccc(O)cc2)cc1 | 87.9% (active)
23 | COc1cccc(NC(=O)c2ccc3c(SCC(=O)O)c4c(nc3c2)CCCC4)c1 | -11.6%
24 | N/C(=N\OC(=O)Cc1ccccc1[N+](=O)[O-])c1ccc(Br)cc1 | 93.1% (active)
25 | CCOc1ccc(N=C2NC(=O)S/C2=C\c2ccc(O)cc2)cc1 | 70.4% [fluorescence artefact?] (active)

Row | Structure (SMILES) | inhibition
26 | Cc1cc(=O)[nH]c(=S)[nH]1 | 0.3%
27 | C=CCn1c(N)c(S(=O)(=O)c2cccs2)c2nc3ccccc3nc21 | -4.17%
28 | N#Cc1ccc(C(c2nnnn2CCc2ccccc2)N2CCCCCC2)cc1 (centres undefined) | 4.83%
29 | O=[N+]([O-])c1cccc(/C([O-])=C(/C(=S)Nc2ccccc2F)[n+]2ccccc2)c1 | -7.84%
30 | COc1cccc(OC)c1OCCN1CCN(C(=O)c2ccco2)CC1 | 24.8%
31 | Brc1ccc2c(c1)[C@H]1OCC[C@H]1[C@@H](c1cccs1)N2 | 4.8%
32 | O=C(Nc1ccncc1)c1cc(-c2ccccn2)nc2ccc(Br)cc12 | 44.9%
33 | CC(C)OCCCNc1ncnc2c1[nH]c1ccc(F)cc12 | -11%
34 | COc1cc(NC(=S)NCCSc2ccc(C)cc2)cc(OC)c1 | -12.2%
35 | N/C(=N\OC(=O)COc1ccc([N+](=O)[O-])cc1)c1ccc(Br)cc1 | 2.68%
36 | O=C1CCCC(O)=C1N=Nc1ccc2ncsc2c1 | 3.62%
37 | Cc1ccc(C(=O)/C=C/Nc2ccc(S(=O)(=O)Nc3onc(C)c3C)cc2)cc1 | -24.4%
38 | CN(C)CCCNC(=S)NCc1ccc(Cl)cc1 | -10.2%
39 | COC(=O)c1sc(SC)c(S(=O)(=O)C(C)C)c1N/N=C(\C#N)S(=O)(=O)c1ccccn1 | -11.7%
40 | O=C(Nc1cccnc1)c1cc2cc(Br)ccc2oc1=O | 82.5% (active)
41 | Cc1ccc2nc(SCc3cn4c(C)cc(C)nc4n3)[nH]c2c1 | -0.6%
42 | CC1CCN(C(=S)NC2CC3CCC2C3)CC1 (centres undefined) | -3%
43 | O=C(Oc1cccnc1)c1cc2ccccc2oc1=O | 17.9%
44 | COc1ccc(CCn2nnnc2C(c2ccccc2)N2CCN(C)CC2)cc1OC (centres undefined) | 82.9% (active)
45 | O=S(=O)(NCC1CCCO1)c1ccc2ccccc2c1 (centres undefined) | 2.47%
46 | CCN(c1ccccc1)S(=O)(=O)c1ccc2[nH]c(=O)[nH]c2c1 | -1.8%
47 | Cc1c(C)c(C)c2[nH]c(=S)[nH]c2c1C | -0.36%
48 | O=C(NNc1cc(Cl)cc(Cl)c1)c1c(F)cccc1Cl | -1.3%
49 | COc1ccccc1/C=C/C=N/NC(=O)CN1CCN(Cc2ccccc2)CC1 | -5.86%
50 | CCOC(=O)CN(C(=O)COc1nc(C)cc(C)c1C#N)c1ccc(Cl)cc1 | -3.15%

Row | Structure (SMILES) | inhibition
51 | O=C(COc1ccc(/C=N/NC(=O)c2ccc(O)cc2)cc1)Nc1ccc([N+](=O)[O-])cc1 | 74.2% [fluorescence artefact?] (active)
52 | COc1ccc(-c2nc3n(c2Br)CCC3)cc1 | 73.6% (active)
53 | Cc1nc(SCC(=O)Nc2cc(C)on2)c2c3c(sc2n1)CCCC3 | -9.48%
54 | COc1ccc(-n2nnc3c(=O)n(CC(=O)OCc4ccccc4)cnc32)cc1 | 7.97%
55 | COc1cccc(CNCCc2c[nH]c3ccccc23)c1OCc1ccccc1F | 29.9%
56 | COc1cc(/C=N\NC(=O)c2nonc2N)c(OC)cc1Br | 71.1% [fluorescence artefact?] (active)
57 | CC(C)Cn1c(N)c(C(=O)NCc2cccs2)c2nc3ccccc3nc21 | 6.16%
58 | COc1ccc(OC(C)C(=O)NCCc2nc3ccccc3[nH]2)cc1 (centres undefined) | 4.28%
59 | COCn1c(COc2ccccc2)nc2ccccc21 | 0.06%
60 | CCOC(=O)C1CCCCN1Cc1ccc(OC)c(OC)c1OC (centres undefined) | 79.9% (active)
61 | CC(=O)Nc1ccc(S(=O)(=O)NC2(C(F)(F)F)C(=O)NC(C)=C2C#N)cc1 (centres undefined) | -3.08%
62 | CC(O)CN(Cc1ccc(Cl)cc1)CC(C)O (centres undefined) | 85.5% (active)
63 | Cc1ccc(NC(=O)c2nc[nH]c2C(=O)N[C@@H](CCCCNC(=O)OC(C)(C)C)C(=O)OC(C)(C)C)cc1 | -8.93%
64 | Cc1cccc(C(=O)Nc2ccc(C(=O)/C=C/c3cccs3)cc2)c1 | 14.9%
65 | CC(=O)Nc1ccc(/C=N/Nc2ccc(C(=O)c3c(C)cc4ccccn34)cc2[N+](=O)[O-])cc1 | 84.9% (active)
66 | COC(=O)c1cc(NC(=O)CN2CCN(C(C)=O)CC2)cc(C(=O)OC)c1 | -3.76%
67 | COc1ccc(/C=C(\NC(=O)c2ccc(OCC(C)C)cc2)C(=O)OCc2ccco2)cc1 | 2.32%
68 | Cc1cccc(N2CCN(C(=O)/C=C/c3ccco3)CC2)c1C | -4.76%
69 | S=c1[nH]nc(-c2cc(-c3ccccc3)n[nH]2)n1/N=C/c1c2ccccc2cc2ccccc12 | 77.8% (active)
70 | CN1C(=O)/C(=N/OC(=O)c2ccccc2Br)c2ccccc21 | 9.1%
71 | COC(=O)COc1ccc(C2NC(=O)NC(C)=C2C(=O)NCc2ccccc2)cc1OC (centres undefined) | -4.82%
72 | COCc1c(N)c(C)nc(Cl)c1C#N | -17%
73 | Cc1ccc(OCC(=O)Nc2ccc(S(=O)(=O)Nc3ccccn3)cc2)cc1 | -3.5%
74 | CC(C)c1cc(C(=O)O)n[nH]1 | 65.1%

From PubChem BioAssay AID781 (Emory University Molecular Libraries Screening Center, 2007)
